Laboratory results: PubChem BioAssay (NCATS)
Records with an inconclusive call do not appear. Calls of active or inactive are those of the source. The call rests on the fitted dose curve; in most records, active means well fitted curve in the direction sought with a large enough effect; inconclusive means small, poorly fitted or top-dose-only effect, or another doubt; inactive means no such curve, though single readings can be large; an effect the other way counts as inactive or inconclusive.

Experiments:
[1] = system: MCC-13; assay: qHTS assay to identify novel small-molecules to repurpose for Merkel cell carcinoma treatment (AID 1296009); conditions: MCC and control cell lines, CellTiter-Glo viability, 72 h; series mostly up to 46 µM; further: nearly all actives have a fitted effect of over 60% in size
Summary of the method: (§1)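 CellTiter-Glo luminescence after 72 hr compound exposure at 37 degree celsius gave cell viability. Libraries NPC and MIPE were run as 8- and 11-point dose responses; RLUs normalized to DMSO (negative) and no-cell (cytotoxicity) controls.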

[2] = system: MCC-26; assay: as above; conditions: MCC and control cell lines, CellTiter-Glo viability, 72 h; series mostly up to 46 µM
Summary of the method: as §1

[3] = system: MKL-1; assay: as above; conditions: MCC and control cell lines, CellTiter-Glo viability, 72 h; series mostly up to 46 µM
Summary of the method: as §1

[4] = system: MKL-2; assay: as above; conditions: MCC and control cell lines, CellTiter-Glo viability, 72 h; series mostly up to 46 µM
Summary of the method: as §1

[5] = system: UISO; assay: as above; conditions: MCC and control cell lines, CellTiter-Glo viability, 72 h; series mostly up to 46 µM
Summary of the method: as §1

[6] = system: WaGa; assay: as above; conditions: MCC and control cell lines, CellTiter-Glo viability, 72 h; series mostly up to 46 µM
Summary of the method: as §1

[7] = system: C33A; assay: Primary qHTS to identify gynecologic anti-cancer compounds using libraries of approved drugs and bioactive compounds (AID 1345084); conditions: Gynecologic cancer cell panel viability, ATPlite luminescence, 48 h; series mostly up to 57.5 µM; further: nearly all actives have a fitted effect of over 55% in size
Summary of the method: (§2)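 Luminescence from the ATPlite ATP-monitoring reagent indicates viable cell number; lower signal means cytotoxicity. Cells received compound 16 h after seeding and were exposed for 48 h across five concentrations.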

[8] = system: CAOV3; assay: as above; conditions: Gynecologic cancer cell panel viability, ATPlite luminescence, 48 h; series mostly up to 57.5 µM
Summary of the method: as §2

[9] = system: CASKI; assay: as above; conditions: Gynecologic cancer cell panel viability, ATPlite luminescence, 48 h; series mostly up to 57.5 µM
Summary of the method: as §2

[10] = system: Es-2; assay: as above; conditions: Gynecologic cancer cell panel viability, ATPlite luminescence, 48 h; series mostly up to 57.5 µM
Summary of the method: as §2

[11] = system: HeLa; assay: as above; conditions: Gynecologic cancer cell panel viability, ATPlite luminescence, 48 h; series mostly up to 57.5 µM
Summary of the method: as §2

[12] = system: JEG-3; assay: as above; conditions: Gynecologic cancer cell panel viability, ATPlite luminescence, 48 h; series mostly up to 57.5 µM
Summary of the method: as §2

[13] = system: OV90; assay: as above; conditions: Gynecologic cancer cell panel viability, ATPlite luminescence, 48 h; series mostly up to 57.5 µM
Summary of the method: as §2

[14] = system: SKOV3; assay: as above; conditions: Gynecologic cancer cell panel viability, ATPlite luminescence, 48 h; series mostly up to 57.5 µM
Summary of the method: as §2

[15] = system: Tov-21-G; assay: as above; conditions: Gynecologic cancer cell panel viability, ATPlite luminescence, 48 h; series mostly up to 57.5 µM
Summary of the method: as §2

[16] = system: Tov112D; assay: as above; conditions: Gynecologic cancer cell panel viability, ATPlite luminescence, 48 h; series mostly up to 57.5 µM
Summary of the method: as §2

[17] = Drug repurposing screens with cells derived from glioblastoma tumor samples (AID 1345199); conditions: GBM patient neurospheres viability, ATP luminescence, 48 h; further: nearly all actives have a fitted effect of over 40% in size
Summary of the method: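 Primary testing used CD133+ neurospheres from four GBM patients, seven concentrations, 48 h exposure and ATP-based viability; confirmation added three slower-growing patient lines.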

[18] = system: Hek293T; assay: Primary qHTS to identify gynecologic anti-cancer compounds using libraries of approved drugs and bioactive compounds (AID 1345084); conditions: Gynecologic cancer cell panel viability, ATPlite luminescence, 48 h, control line for the selectivity index; series mostly up to 57.5 µM; further: nearly all actives have a fitted effect of over 55% in size
Summary of the method: as §2

[19] = system: PA-1; assay: as above; conditions: Gynecologic cancer cell panel viability, ATPlite luminescence, 48 h; series mostly up to 57.5 µM
Summary of the method: as §2

[20] = system: NIH3T3; assay: qHTS assay to identify novel small-molecules to repurpose for Merkel cell carcinoma treatment (AID 1296009); conditions: MCC and control cell lines, CellTiter-Glo viability, 72 h; at 44.8 µM (top of the series) unless noted; further: nearly all actives have a fitted effect of over 60% in size
Summary of the method: as §1

[21] = at 45.9 µM (top of the series), tumour line B
[22] = at 45.9 µM (top of the series), tumour line D
[23] = at 46.1 µM (top of the series), tumour line C
[24] = at 20 µM (top of the series), tumour line C
[25] = at 21.2 µM (top of the series), tumour line B
[26] = at 21.2 µM (top of the series), tumour line D
[27] = at 46 µM (top of the series), tumour line A
On the % scale 0 is the no-effect control and ±100 the full control effect.

CC1(c2ccccc2)OC(C(=O)O)=CC1=O (stereo not drawn)
inactive: outcome [1] | outcome [2] | outcome [3] | outcome [4] | outcome [5] | outcome [6] | outcome [7] | outcome [8] | outcome [9] | outcome [10] | outcome [11] | outcome [12] | Potency [13] | outcome [14] | outcome [15] | outcome [16] | activity, negative = cell killing [17, 21] -1.24% | activity, negative = cell killing [17, 22] -9.61% | activity, negative = cell killing [17, 23] -15.9%

O=C(O)CCCc1ccccc1
inactive: outcome [1] | outcome [2] | outcome [3] | outcome [4] | outcome [5] | outcome [6] | outcome [7] | outcome [9] | outcome [10] | outcome [11] | outcome [18] | outcome [12] | Potency [13] | outcome [19] | outcome [14] | outcome [15] | outcome [16] | activity, negative = cell killing [17, 21] -2.94% | activity, negative = cell killing [17, 22] -2.78% | activity, negative = cell killing [17, 23] -9.45%

CC(=O)OCC(=O)[C@@]1(O)CC[C@H]2[C@@H]3CCC4=CC(=O)C=C[C@]4(C)[C@@]3(F)[C@@H](O)C[C@@]21C
inactive: outcome [1] | outcome [3] | outcome [4] | outcome [5] | outcome [6] | outcome [7] | outcome [9] | outcome [10] | outcome [11] | outcome [18] | outcome [12] | Potency [13] | outcome [19] | outcome [15] | outcome [16] | activity, negative = cell killing [17, 24] 11.3% | activity, negative = cell killing [17, 25] 1.05% | activity, negative = cell killing [17, 26] -1.44% | activity, negative = cell killing ([17]; at 21.3 µM (top of the series), tumour line A) -7.16%

Cc1c(NC(C)C)c(=O)n(-c2ccccc2)n1C
inactive: outcome [1] | outcome [3] | outcome [4] | outcome [20] | outcome [5] | outcome [6] | outcome [7] | outcome [8] | outcome [9] | outcome [10] | outcome [11] | outcome [18] | outcome [12] | Potency [13] | outcome [19] | outcome [15] | outcome [16] | activity, negative = cell killing [17, 21] 0.947% | activity, negative = cell killing [17, 22] -9.1% | activity, negative = cell killing [17, 23] -2.3%

Cc1onc(-c2ccccc2)c1-c1ccc(S(N)(=O)=O)cc1
inactive: outcome [1] | outcome [3] | outcome [4] | outcome [20] | outcome [5] | outcome [6] | outcome [8] | outcome [9] | outcome [10] | outcome [11] | outcome [18] | outcome [12] | Potency [13] | outcome [19] | outcome [14] | outcome [15] | outcome [16] | activity, negative = cell killing [17, 21] -8.7% | activity, negative = cell killing [17, 22] -24.2% | activity, negative = cell killing [17, 23] -2.89%

Cc1ccc(S(=O)(=O)NC(=O)NC2CCCCCCC2)cc1
inactive: outcome [1] | outcome [3] | outcome [4] | outcome [5] | outcome [6] | outcome [7] | outcome [9] | outcome [10] | outcome [11] | outcome [18] | outcome [12] | Potency [13] | outcome [19] | outcome [14] | outcome [15] | outcome [16] | activity, negative = cell killing [17, 21] -4.76% | activity, negative = cell killing [17, 22] 3.34% | activity, negative = cell killing [17, 27] -27.8%

CCC(C)(CN(C)C)OC(=O)c1ccccc1 (stereo not drawn)
inactive: outcome [1] | outcome [3] | outcome [4] | outcome [5] | outcome [6] | outcome [7] | outcome [9] | outcome [10] | outcome [11] | outcome [18] | outcome [12] | Potency [13] | outcome [19] | outcome [14] | outcome [15] | outcome [16] | activity, negative = cell killing [17, 24] -12.8% | activity, negative = cell killing [17, 25] -2.39% | activity, negative = cell killing [17, 26] -5.13%

Cc1cc(OI)c(C(C)C)cc1-c1cc(C(C)C)c(OI)cc1C
inactive: outcome [1] | outcome [3] | outcome [4] | outcome [5] | outcome [6] | outcome [7] | outcome [8] | outcome [9] | outcome [10] | outcome [11] | outcome [18] | outcome [12] | Potency [13] | outcome [19] | outcome [14] | outcome [15] | outcome [16] | activity, negative = cell killing [17, 21] -6.87% | activity, negative = cell killing [17, 22] -13.4% | activity, negative = cell killing [17, 23] 33.1%

O=C1c2ccccc2C(=O)C1c1ccc(Br)cc1
inactive: outcome [1] | outcome [3] | outcome [4] | outcome [5] | outcome [6] | outcome [7] | outcome [8] | outcome [9] | outcome [10] | outcome [11] | outcome [18] | outcome [12] | Potency [13] | outcome [19] | outcome [14] | outcome [15] | outcome [16] | activity, negative = cell killing [17, 21] -20.2% | activity, negative = cell killing [17, 22] -25.8% | activity, negative = cell killing [17, 23] -18.3%

CC(=O)Nc1ccccc1
inactive: outcome [1] | outcome [3] | outcome [4] | outcome [20] | outcome [5] | outcome [6] | outcome [7] | outcome [8] | outcome [9] | outcome [10] | outcome [11] | outcome [18] | outcome [12] | Potency [13] | outcome [19] | outcome [14] | outcome [15] | outcome [16] | activity, negative = cell killing [17, 21] -6.03% | activity, negative = cell killing [17, 22] -14.5% | activity, negative = cell killing [17, 27] -21.5% | activity, negative = cell killing [17, 23] 6.02%
